An excerpt weighted towards active compounds, which were near 1.8% of everything screened.
PAD4 FP inh – PAD4 (human) enzyme inhibition. Q9UM07. recombinant PAD4, RCA probe fluorescence polarization. inhibition, % at 6.36 µM. 330,000 compounds, 0.41% hits;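 active = percent inhibition above a cutoff equal to the mean of all tested compounds plus 3 SD, cut at about 15% in these data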
GSTO1 counter – GSTO1 inhibition, counter-screen for RBBP9 inhibitors. P78417. recombinant GSTO1, activity-based probe fluorescence polarization. inhibition, % at 5.96 µM. 300,000 compounds, 1.1% hits. AID 1974;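 active = inhibition above the campaign mean inhibition plus 3 SD, cut at about 35% in these data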
PME-1 primary – blocks human protein phosphatase methylesterase 1 | recombinant PME-1, FP-Rh probe fluorescence polarization | 320,000 compounds, 0.53% hits | inhibition, % at 5.9 µM | AID 2130 | Q9Y570;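 active = inhibition above the campaign mean of all compounds plus 3 SD, cut at about 26% in these data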;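 note: competitive labeling of PME-1 active site by serine hydrolase directed probe; inhibitors block probe labeling so polarization falls and inhibition rises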
Target sequence (Q9Y570 whole entry, looked up): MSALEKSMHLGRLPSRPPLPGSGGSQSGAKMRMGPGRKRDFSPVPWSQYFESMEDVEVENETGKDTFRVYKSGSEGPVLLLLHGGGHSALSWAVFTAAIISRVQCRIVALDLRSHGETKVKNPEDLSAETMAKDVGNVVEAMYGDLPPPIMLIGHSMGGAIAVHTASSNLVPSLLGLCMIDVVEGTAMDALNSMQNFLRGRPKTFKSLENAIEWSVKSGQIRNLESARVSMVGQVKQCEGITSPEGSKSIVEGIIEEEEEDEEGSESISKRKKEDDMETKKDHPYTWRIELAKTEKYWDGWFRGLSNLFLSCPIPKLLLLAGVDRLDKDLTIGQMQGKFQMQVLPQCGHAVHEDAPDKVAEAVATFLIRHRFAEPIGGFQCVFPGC
Fam108B inh – blocks mouse Fam108B hydrolase in RBBP9 counter-screen; inhibition, % at 9.51 µM; 300,000 compounds, 0.33% hits; recombinant Fam108B, FP-Rh probe fluorescence polarization; AID 1947;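 active = inhibition above the screen mean inhibition plus 3 SD, computed separately per campaign, cut at about 18% in these data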;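 note: inhibitors lower polarization as less probe binds the enzyme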
LYPLA2 counter – blocks human lysophospholipase 2, a PME1 counter-screen. 320,000 compounds, 0.38% hits. recombinant LYPLA2, FP-Rh probe fluorescence polarization. O95372. AID 2177. inhibition, % at 5.9 µM;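 active = inhibition above the screen-wide mean plus 3 SD, limit set per campaign, cut at about 26% in these data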
Target sequence (O95372 whole entry, looked up): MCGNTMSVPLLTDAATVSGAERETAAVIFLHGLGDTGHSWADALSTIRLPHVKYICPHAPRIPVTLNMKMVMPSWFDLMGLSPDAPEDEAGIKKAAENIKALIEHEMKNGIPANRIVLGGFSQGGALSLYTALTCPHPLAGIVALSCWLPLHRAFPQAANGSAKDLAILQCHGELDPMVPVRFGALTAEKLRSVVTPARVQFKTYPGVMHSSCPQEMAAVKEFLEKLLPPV
LYPLA1 counter – counter-screen for PME1 inhibitors: inhibitors of human LYPLA1 | O75608 | recombinant LYPLA1, FP-Rh probe fluorescence polarization | inhibition, % at 5.9 µM | 320,000 compounds, 0.16% hits | AID 2174;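 active = inhibition above the mean of all tested compounds plus 3 SD, set per campaign, cut at about 14% in these data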;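 note: inhibitors block serine hydrolase probe labeling of LYPLA1 so polarization falls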
Fam108b confirm – Fam108b (mouse) hydrolase inhibition, confirmation assay | AID 1978 | recombinant Fam108b, FP-Rh probe fluorescence polarization | shares compounds with Fam108B inh | inhibition, % at 9.51 µM | 930 compounds, 44% hits;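 active = inhibition above a limit from the primary screen, the mean over all compounds plus 3 SD, cut at about 19% in these data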;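 note: inhibitors free the probe so polarization falls as inhibition rises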
Of the large screens only hits and unclear results are named; the others gave an inactive call (follow-up assays come after a bar, where shown).

O=C1CC(Nc2ccc(N3CCOCC3)cc2)C(=O)N1c1ccccc1 (centres undefined)	none
COC(=O)c1cnn(-c2ccccc2)c1/C=N/NC(=S)Nc1ccccc1	none
Cc1cccc(C)c1NC(=O)CN1C(=O)S/C(=C\c2cccn2-c2cccc(C(=O)O)c2)C1=O	none
COC/C=C/C1=CC2=CC(=O)C(C)(OC(=O)c3cnc4ccccc4n3)C(=O)C2=CN1C1CCCCC1 (centres undefined)	GSTO1 counter 35.5
CCC(C)(C)NC(=O)CN(Cc1ccccc1Cl)C(=O)CCC(=O)Nc1cc(C)ccn1	none
O=C(COC(=O)c1cccnc1)c1ccc(Cl)cc1	none
CCOC(=O)Cc1csc(NC(=O)c2sc3nc4c(C)cc(C)cc4cc3c2N)n1	PME-1 primary 85.9, Fam108B inh 23.2 | Fam108b confirm inactive
O=[N+]([O-])c1cc(Cl)c2cccnc2c1O	none
CCOC(=O)c1c(C)[nH]c(C(=O)N/N=C\c2ccccc2O)c1C	Fam108B inh 19 | Fam108b confirm inactive
O=[N+]([O-])c1cc(Cl)cc(/C=N/NC(=S)Nc2ccc(S(=O)(=O)N3CCOCC3)cc2)c1O	Fam108B inh 39.4 | Fam108b confirm 31.3
CN(/N=C/c1ccc(O)cc1O)c1nc(-c2ccccc2)cc(-c2ccccc2)n1	Fam108B inh 32.7 | Fam108b confirm 19.1
COc1ccc2c(c1OC)C(=O)OC2C1c2c(cc3c(c2OC)OCO3)CCN1C (centres undefined)	none
Cc1ccc(-c2nc(Nc3ccc(O)cc3)c3ccccc3n2)cc1	PME-1 primary 41, Fam108B inh 35 | Fam108b confirm inactive
Cc1cc(C)c(C)c(S(=O)(=O)N2CCN(C(=O)C3CCC3)CC2)c1C	none
COc1cccc(C(=O)/C=C/Nc2ccc(S(=O)(=O)Nc3cccc(C(C)=O)c3)cc2)c1	Fam108B inh 21.7 | Fam108b confirm inactive
N#CCn1c(CCl)nc2ccccc2c1=O	GSTO1 counter 48
Cc1cccc(NC(=O)COC(=O)c2cccc3c2C(=O)c2ccccc2C3=O)c1C	PME-1 primary 41
COc1cc(/C=C2/CCc3ccccc3C2=O)cc(OC)c1OC	LYPLA2 counter 30
COc1ccc(CNS(=O)(=O)c2ccc(F)c(C(=O)Nc3ccccc3OC)c2)cc1	none
Oc1ccc(/C=N/Nc2nc(N3CCCC3)nc(N3CCCC3)n2)cc1O	GSTO1 counter 56
COc1ccc(NC(=S)NNS(=O)(=O)c2ccc3ccccc3c2)c(OC)c1	none
COc1ccc2nc(C)cc(N/N=C/c3cccc(OC)c3O)c2c1	Fam108B inh 18.9 | Fam108b confirm inactive
O=C(Cn1c(NCCO)nc2ccccc21)c1ccc(F)cc1	none
CCN(CC)CCCNC(=O)c1csc(Nc2cccc3ccccc23)n1	none
O=[N+]([O-])c1ccc(/C=N/Nc2ccnc3cc(Cl)ccc23)o1	Fam108B inh 19 | Fam108b confirm inactive
O=C1[C@@H]2Cc3c([nH]c4ccccc34)C(c3ccccc3)N2C(=O)CN1C1CC1 (some centres undefined)	PME-1 primary 27, Fam108B inh 19 | Fam108b confirm inactive
CN(C1=C(NC(=O)c2ccccc2)C(=O)c2ccccc2C1=O)C1CCS(=O)(=O)C1 (centres undefined)	GSTO1 counter 75
CC(NC(=O)Cc1ccccc1)C1COc2ccccc2O1 (centres undefined)	Fam108B inh 125 | Fam108b confirm inactive
O=C(Nc1cccc2ccccc12)c1ccc([N+](=O)[O-])s1	none
O=C(Nc1ccc(-c2nc3ccccc3o2)cc1)c1ccc(N2CCOCC2)c([N+](=O)[O-])c1	Fam108B inh 19.5 | Fam108b confirm inactive
CC(NC(=O)Cc1ccccc1)c1ccccc1 (centres undefined)	none
C/C(=N\NC(=O)c1ccc(-c2ccccc2)cc1)C1C(=O)c2ccccc2C1=O	Fam108B inh 27 | Fam108b confirm 25
COc1ccc(C)cc1NCc1cc(=O)oc2cc(-c3ccccc3)c(O)cc12	none
O=C(O)CCCN1C(=O)/C(=C\c2ccc(-c3nc4ccccc4s3)o2)SC1=S	Fam108B inh 19.5 | Fam108b confirm inactive
N#CC1CCCc2c1[nH]c1ccc([N+](=O)[O-])cc21 (centres undefined)	none
O=C(NN=Cc1cc(Br)c(O)c(Br)c1)c1ccccc1NS(=O)(=O)c1cccs1	none (no result: GSTO1 counter, PME-1 primary, Fam108B inh, LYPLA2 counter, LYPLA1 counter)
O=S(=O)(c1ccc(NC(=S)N/N=C/c2ccc(O)c(O)c2)cc1)N1CCOCC1	none
O=C(COC(=O)c1ccc[n+]([O-])c1)Nc1ccc(Cl)cc1[N+](=O)[O-]	none (no result: GSTO1 counter, Fam108B inh)
CCN(CC)C(=O)c1csc(Nc2cccc3ccccc23)n1	PME-1 primary 37.3
O=C(CSc1cccc2cccnc12)N/N=C/c1cccc(O)c1	none
CCC(CC)C(=O)NCc1ccc2c(c1)cc(C)n2C	none
CCNCc1ccccc1OCc1ccccc1	none
Cc1ccc(C(=O)O)cc1N1C(=O)c2cccc3c([N+](=O)[O-])ccc(c23)C1=O	PME-1 primary 31.7, Fam108B inh 27.0 | Fam108b confirm 22.9
Cc1cc(N/N=C/c2ccccc2O)c2ccccc2n1	none
CCOC(=O)c1c(C)[nH]c(C2=NNC(=Nc3ccccc3OC)SC2)c1C	none
COc1ccc(Nc2nc(-c3ccccc3O)nc3ccccc23)cc1	Fam108B inh 25 | Fam108b confirm inactive
COc1cc(CNC(C)(C)CO)ccc1OCC(=O)NC(C)(C)C	none
O=[N+]([O-])c1cc(N=Nc2ccc3ccccc3c2)ccc1O	Fam108B inh 21.6 | Fam108b confirm inactive
CC(C)N(C)S(=O)(=O)c1ccc(NC(=O)C2=COCCO2)cc1	none (no result: GSTO1 counter, Fam108B inh)
O=C(Nc1ccc2c(c1)OCCO2)NC1(C(F)(F)F)Oc2ccccc2O1	none
O=C(N/N=C/c1c[nH]c2ccccc12)c1cc(-c2ccc3ccccc3c2)n[nH]1	PME-1 primary 29
CSc1nnc(-c2ccco2)c(-c2ccco2)n1	GSTO1 counter 36
c1ccc(NC2=NCCN2CC2CCCCC2)cc1	none
Oc1cccc(/C=N/Nc2cc(N3CCCC3)nc(N3CCCC3)n2)c1	GSTO1 counter 36, PME-1 primary 31
O=C(COC(=O)CNC(=O)c1ccc(Cl)cc1)Nc1cccc(S(=O)(=O)N2CCCC2)c1	Fam108B inh 63.8 | Fam108b confirm inactive
CCCn1c(SCC(=O)NNC(=O)c2ccc(C)cc2)nnc1C(C)C	none
COC(=O)c1ccc(COc2ccccc2/C=N/NC(=O)c2cccnc2)cc1	LYPLA2 counter 35.6
O=C(CN(C(=O)c1csnn1)c1ccccc1)NCCc1ccccc1	none
COc1ccc(C(=O)COC(=O)CN2C(=O)c3ccccc3C2=O)c(OC)c1	none
CCC(=O)NC(c1ccc(C)cc1)c1cc([N+](=O)[O-])c2cccnc2c1O (centres undefined)	PAD4 FP inh 24.9
CC(C)(C)OC(=O)NCCOC(=O)c1[nH]cnc1C(=O)NCc1ccccc1	none (no result: GSTO1 counter, Fam108B inh)

From PubChem
